The experiment deals with MDA-MB-468 breast. Briefly: NCI-60 one-dose screen, 48 h (100 = growth as untreated, 0 = no growth, -100 = all killed). To be noted: 10 µM unless noted.

This is part of a sample that, as a whole, favours compounds with a hit. Of some 83,000 tested, about 20% had one in any assay.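 Negative percent growth values reflect cell death: -40 means 40% of the cells present at the start died, and -100 means all died.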 A number with no mark means an inactive call. Active and inactive are the calls of the source. Rule for the calls: active = growth percent below 10; inactive = the rest.

Results on 37 molecules are retold here after PubChem BioAssay (NCI).

As for `CCN(CC)CCN1C(=O)c2c(c(C)c3c(oc4ccc(OC)cc43)c2C)C1=O`, the growth is 101%.

`COc1cc(Cn2c(SCC(=O)Nc3cc(OC)c(OC)c(OC)c3)nc3ccccc3c2=O)cc(OC)c1OC`: the growth was 72.7%.

In the case of `O=C(CCCCCCN1CC(=O)N2[C@@H](c3ccc(Cl)c(F)c3)c3[nH]c4ccccc4c3C[C@H]2C1=O)NO`, the growth was 85.5%.

As to `Cn1cc(-c2nonc2-c2cn(C)c3ccccc23)c2ccccc21`, the growth is 30.3%.

Regarding `COc1cccc(-c2cc3c(O)cc(C#N)cc3[nH]2)c1`, the growth was 102%.

Turning to `COc1cc2nc(Nc3ccc(F)cc3)nc(N)c2cc1OC`, the growth is 83.4%.

`Cc1cc(N)cc(C)c1-c1c(Br)cc(N)cc1Br`: the growth is -28% (active).

`COc1ccc(-c2nc(-c3nc4ccc(Cl)cc4[nH]3)c3ccccn23)cc1`: the growth is 61.5%.

As to `O=C(Nc1ccc(Cl)c(Cl)c1)NC(CO)(CO)CO`, the growth is 95.9%.

In the case of `O=C(O)c1c([N+](=O)[O-])cnc2ccccc12`, the growth is 112%.

For the molecule `CCSc1oc(-c2ccccc2)nc1[P+](c1ccccc1)(c1ccccc1)c1ccccc1`, the growth is -37.6% (active).

`COC(=O)[C@]1(C)CCC[C@]2(C)[C@H]3C[C@H]4C(C(C)C)=C[C@]3(CC[C@H]21)[C@@H]1C(=O)N(CCC#N)C(=O)[C@@H]14`: the growth was 86.9%.

As for `C=CC[n+]1c(/C=C/C=C2\N(C)c3ccccc3C2(C)C)sc2ccc(OC)cc21`, the growth was -5.71% (active).

In the case of `C=C1C(=O)O[C@H]2[C@H]1CC/C(COC(=O)c1ccc(C(=O)O)s1)=C\CC[C@@]1(C)O[C@@H]21`, the growth was -46.7% (active).

As to `CCCCCCCCCCCCSC1=C(Cl)C(=O)C(OC)=C(OC)C1=O`, the growth is 20.9%.

`CCCCc1n(Cc2ccc3ccccc3c2)c2ccccc2[n+]1Cc1ccc2ccccc2c1`: the growth was -78.1% (active).

As to `N=c1sc(Cc2cc(Cl)ccc2Cl)cn1CC(=O)c1ccccc1`, the growth was 61.3%.

Consider `CC1(/C=C/c2ccc(-c3ccccc3)cc2)CCn2cnc3ncnc(c32)N1O` (configuration not stated), for which the growth was -5.41% (active).

Consider `CNC(=O)c1c(NC(=O)c2ccc(C(C)C)cc2)sc2c(CN(C)C)c(O)ccc12`, for which the growth was 86.3%.

Take `CC(C)(Sc1cc(C(C)(C)C)c(O)c(C(C)(C)C)c1)Sc1cc(C(C)(C)C)c(OC(=O)CCC(=O)O)c(C(C)(C)C)c1`: the growth was 47.4%.

On to `CCN1C(=O)C(C)C=C(C)C=C1C` (configuration not stated), for which the growth is 110%.

Take `COc1ccccc1-[n+]1cc(-c2ccc(-c3ccccc3)cc2)n2c1CCCCC2`: the growth is -23.5% (active).

Take `O=C(Nc1cccc(-c2nc(-c3ccc(NC(=O)c4cccs4)cc3Cl)no2)c1)Nc1ccc(NC(=O)C2CC2)c(C(F)(F)F)c1`: the growth is -84.6% (active).

`Cc1cc(Nc2ccc(OCc3ccccc3)cc2)nc2cc(O)ccc12`: the growth was 6.48% (active).

As to `Cc1ccc2sc3c(c2c1)OC(N)=C(C#N)C3c1cccc(F)c1` (configuration not stated), the growth was -14.1% (active).

Consider `COC(=O)c1cc(=O)nc(N/N=C/c2ccccc2O)s1`, for which the growth is 98%.

For `COc1ccc(-n2c(=O)sc3c(Cl)nc(C)nc32)c(OC)c1`, the growth was 57.8%.

On to `COc1ccc(/C=N/NC(=O)c2ccc(S(C)(=O)=O)cc2)cc1OC`, for which the growth was 100%.

Regarding `[Cu+].[NH-][C@H]1C[N-]C(=O)[C@H]([C@H]2CCN=C(N)N2)[N-]C(=O)/C(=C\NC(N)=O)[N-]C(=O)[C@H](CNC(=O)C[C@@H](N)CCCN)[N-]C(=O)[C@H](CO)[N-]C1=O`, the growth was 96.2%.

As for `CCN(CC)CCCCCCNc1cc(OC)cc2cccnc12`, the growth was 23.4%.

For the molecule `CSc1ccc(N2C(=N)C(=S)N(c3ccc(C)cc3)C2=O)cc1`, the growth was 121%.

For the molecule `O=[N+]([O-])c1cccc(N=C(Nc2cccc([N+](=O)[O-])c2)c2ccccc2)c1`, the growth was 43.2%.

As for `COc1cc(NC(N)=NCCC(C)(C)Oc2ccc(C(F)(F)F)cc2)ncc1C#N`, the growth was -84.4% (active).

`COc1cc(-c2nc3ccccc3[nH]2)ccc1OCc1nnc(-c2ccc(Br)cc2)o1`: the growth was 80.5%.

Take `CN([O-])c1nc(N(C)[O-])nc(N2CCOCC2)n1.CN([O-])c1nc(N(C)[OH2+])nc(N2CCOCC2)n1.[Fe+3]`: the growth is -52.3% [100 µM] (active).

`C=CCNC(=S)NN`: the growth is 56.5%.

As to `COc1ccc(C2C=C(c3ccc(Cl)cc3)N=C3SC=CN32)cc1` (configuration not stated), the growth was 120%.
